Test results from PubChem BioAssay.
Active and inactive are the calls of the source.

Tests used:
Albumin (Bos taurus) = Albumin (Bos taurus) (UniProt P02769); assay: compounds binding labelled BSA control protein – biochemical, small-molecule microarray, Alexa647 label, 635/667 nm fluorescence, artefact control for SMM control protein annotation, profiling panel (AID 1118); details: BSA-A647 binding, fluorescence 635 nm, higher = more signal;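 further: score merges 667 nm emission intensity and signal-to-noise per printed compound spot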
Albumin (Bos taurus), sequence (P02769 whole entry, looked up): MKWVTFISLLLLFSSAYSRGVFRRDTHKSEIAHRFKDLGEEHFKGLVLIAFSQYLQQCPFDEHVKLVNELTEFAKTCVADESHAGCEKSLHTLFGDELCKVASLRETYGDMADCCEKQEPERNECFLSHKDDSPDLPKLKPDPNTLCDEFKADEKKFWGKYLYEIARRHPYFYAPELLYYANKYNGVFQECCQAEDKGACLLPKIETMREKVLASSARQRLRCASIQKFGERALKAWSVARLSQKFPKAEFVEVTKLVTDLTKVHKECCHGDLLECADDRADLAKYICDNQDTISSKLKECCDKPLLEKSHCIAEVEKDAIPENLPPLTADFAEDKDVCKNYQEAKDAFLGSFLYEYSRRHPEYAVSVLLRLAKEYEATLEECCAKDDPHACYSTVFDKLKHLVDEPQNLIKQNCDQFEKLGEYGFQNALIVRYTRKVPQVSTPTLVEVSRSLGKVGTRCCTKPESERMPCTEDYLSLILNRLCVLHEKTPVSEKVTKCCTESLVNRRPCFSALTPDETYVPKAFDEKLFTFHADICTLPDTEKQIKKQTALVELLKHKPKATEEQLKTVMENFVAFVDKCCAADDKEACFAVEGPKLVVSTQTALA

[1] = probe aXIP binding to arrayed compounds – biochemical, NeuroSMM set, 635/667 nm fluorescence, primary screen (AID 1119); details: small-molecule microarray, higher = more signal, called active from +8 up or from −8 down;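 further: probe is the protein aXip251-270 applied at 1 µg/mL to compound-printed slides; binding of probe to printed compounds measured as 667 nm fluorescence plus signal to noise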
[2] = probe aNOTCH3 binding on compound microarray – biochemical, small-molecule microarray, 635/667 nm fluorescence, primary screen (AID 1120); details: higher = more signal;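 further: probe is a biotin-tagged antibody raised against NOTCH3 rather than NOTCH3 protein; score merges spot fluorescence near 667 nm with spot signal to noise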
[3] = probe aNOTCH2 binding on compound microarray – biochemical, small-molecule microarray, 635/667 nm fluorescence, primary screen (AID 1121); details: higher = more signal;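 further: score merges feature fluorescence read at 667 nm with its signal to noise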
[4] = molecular target: Carbonic anhydrase 2 (Homo sapiens) (UniProt P00918); assay: compounds binding carbonic anhydrase 2 – biochemical, small-molecule microarray, Alexa647-labelled CAII, profiling panel (AID 1122); details: CAII-A647 binding fluorescence, higher = more signal
[5] = COS7 lysate on small-molecule microarray, probe aHis, 635 nm (AID 1123); details: COS7 cell lysate, fluorescence, higher = more signal;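 further: z-score combines 667nm fluorescence intensity with signal-to-noise per printed compound spot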
[6] = probe aLAP1 signal on lysate-treated microarray – cell lysate, small-molecule microarray, COS7 lysate, primary screen (AID 1124); details: probe aLAP1, fluorescence, higher = more signal;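 further: lysate comes from COS7 cells expressing LAP1 and is applied at 0.3 µg/mL; score merges spot fluorescence near 667 nm with signal-to-noise over triplicate slides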
Sam68 (KHDRBS1) = assay: compounds binding KHDRBS1 protein – biochemical, small-molecule microarray, 635 nm fluorescence, primary screen (AID 1125); details: higher = more signal;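 further: score merges 667 nm channel intensity with signal to noise over triplicate slides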
[7] = system: Chordin-like protein 2 (CHRDL2); assay: compounds binding chordin-like 2 – biochemical, small-molecule microarray, 635 nm fluorescence, primary screen (AID 1126); details: fluorescence 635 nm, higher = more signal;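 further: printed compound slides probed with Chrdl2 protein at 4 µg/mL for 1 h at 4 C; score merges 667 nm emission intensity with signal to noise over three replicate slides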
[8] = molecular target: Concanavalin-A (Canavalia ensiformis) (UniProt P02866); assay: compounds binding concanavalin A lectin – biochemical, small-molecule microarray, Alexa647 label, 635 nm, artefact control for SMM control protein annotation, primary screen (AID 1127); details: ConA-A647 binding fluorescence, higher = more signal;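 further: z combines 667 nm emission intensity with signal-to-noise across three replicate slides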
Concanavalin-A (Canavalia ensiformis), sequence (P02866 whole entry, looked up): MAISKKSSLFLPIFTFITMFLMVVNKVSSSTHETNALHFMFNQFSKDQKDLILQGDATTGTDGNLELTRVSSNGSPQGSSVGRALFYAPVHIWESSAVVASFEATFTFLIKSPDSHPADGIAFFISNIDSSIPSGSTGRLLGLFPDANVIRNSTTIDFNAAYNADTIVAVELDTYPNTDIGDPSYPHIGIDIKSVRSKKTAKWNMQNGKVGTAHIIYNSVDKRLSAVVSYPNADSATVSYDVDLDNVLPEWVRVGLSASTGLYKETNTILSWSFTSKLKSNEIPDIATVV

[9] = compounds binding Alexa647 anti-His antibody – biochemical, small-molecule microarray, 635 nm fluorescence, artefact control for SMM control protein annotation, primary screen (AID 1128); details: higher = more signal;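 further: score merges feature fluorescence with signal-to-noise for each printed compound spot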
[10] = system: Human papillomavirus type 1a E7 protein (residues 1-88); assay: HPV1a E7 small-molecule binders, primary screen, biochemical, small-molecule microarray, residues 1-88, 635 nm (AID 1129); details: small-molecule microarray binding, fluorescence 635 nm; higher = more signal
[11] = molecular target: Focal adhesion kinase 1 (Homo sapiens) (UniProt Q05397); assay: PTK2 protein binding on printed compound slides – biochemical, small-molecule microarray, 635/667 nm fluorescence, BSA, DTT, primary screen (AID 1130); details: 635 nm fluorescence, higher = more signal;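 further: composite of spot emission at 667 nm and signal to noise over triplicate slides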
Focal adhesion kinase 1 (Homo sapiens), sequence (Q05397 whole entry, looked up): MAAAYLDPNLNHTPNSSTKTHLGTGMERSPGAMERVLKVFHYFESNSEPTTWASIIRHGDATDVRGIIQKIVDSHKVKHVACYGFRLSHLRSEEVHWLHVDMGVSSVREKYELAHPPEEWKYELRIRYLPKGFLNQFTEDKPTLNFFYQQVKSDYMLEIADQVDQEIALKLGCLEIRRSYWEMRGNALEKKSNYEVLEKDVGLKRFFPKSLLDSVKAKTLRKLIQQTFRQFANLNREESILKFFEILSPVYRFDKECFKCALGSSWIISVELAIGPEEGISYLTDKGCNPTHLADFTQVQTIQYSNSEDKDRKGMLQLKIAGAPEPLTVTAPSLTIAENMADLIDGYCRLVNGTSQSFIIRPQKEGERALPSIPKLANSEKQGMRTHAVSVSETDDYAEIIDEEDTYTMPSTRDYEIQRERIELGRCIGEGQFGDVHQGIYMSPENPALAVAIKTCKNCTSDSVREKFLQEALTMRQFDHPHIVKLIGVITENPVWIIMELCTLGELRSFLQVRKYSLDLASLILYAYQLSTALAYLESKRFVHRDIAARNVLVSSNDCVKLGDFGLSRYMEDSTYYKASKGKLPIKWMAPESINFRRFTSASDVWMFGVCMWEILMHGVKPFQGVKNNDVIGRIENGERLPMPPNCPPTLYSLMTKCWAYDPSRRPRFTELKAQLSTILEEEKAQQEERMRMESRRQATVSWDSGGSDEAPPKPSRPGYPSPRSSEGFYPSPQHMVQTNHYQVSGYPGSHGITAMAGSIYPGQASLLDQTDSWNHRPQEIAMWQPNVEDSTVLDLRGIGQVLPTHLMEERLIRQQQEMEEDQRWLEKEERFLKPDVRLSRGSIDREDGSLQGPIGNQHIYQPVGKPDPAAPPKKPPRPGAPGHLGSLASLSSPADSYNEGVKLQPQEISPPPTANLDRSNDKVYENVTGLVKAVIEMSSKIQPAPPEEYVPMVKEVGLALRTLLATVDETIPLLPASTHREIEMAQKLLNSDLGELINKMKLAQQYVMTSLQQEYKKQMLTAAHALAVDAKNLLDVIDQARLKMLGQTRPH

[12] = system: Fibrinogen (Alexa647-labelled); assay: Alexa647-fibrinogen binding to printed small molecules – biochemical, small-molecule microarray, 635/667 nm fluorescence, artefact control for SMM control-protein annotation, profiling panel (AID 1131); details: fibrinogen-A647 binding fluorescence, higher = more signal;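 further: z-score merges 667 nm fluorescence with per-spot signal-to-noise over triplicate slides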
[13] = molecular target: Follistatin (Homo sapiens) (UniProt P19883); assay: FST protein binding to printed compounds – biochemical, small-molecule microarray, 635/667 nm fluorescence, primary screen (AID 1132); details: 635 nm fluorescence, higher = more signal
Follistatin (Homo sapiens), sequence (P19883 whole entry, looked up): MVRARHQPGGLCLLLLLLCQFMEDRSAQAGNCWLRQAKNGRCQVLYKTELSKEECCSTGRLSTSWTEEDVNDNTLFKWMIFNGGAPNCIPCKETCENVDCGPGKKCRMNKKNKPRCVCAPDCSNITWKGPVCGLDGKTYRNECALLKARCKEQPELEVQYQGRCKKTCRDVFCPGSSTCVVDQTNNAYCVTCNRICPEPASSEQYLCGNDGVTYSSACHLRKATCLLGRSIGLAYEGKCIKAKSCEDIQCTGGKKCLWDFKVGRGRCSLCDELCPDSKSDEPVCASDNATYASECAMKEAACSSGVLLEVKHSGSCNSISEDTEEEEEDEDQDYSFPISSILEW

[14] = molecular target: Fibroblast growth factor 2 (Homo sapiens) (UniProt P09038); assay: basic fibroblast growth factor binding to printed compounds – biochemical, small-molecule microarray, 635/667 nm fluorescence, primary screen (AID 1133); details: FGF2, fluorescence 635/667, higher = more signal
Fibroblast growth factor 2 (Homo sapiens), sequence (P09038 whole entry, looked up): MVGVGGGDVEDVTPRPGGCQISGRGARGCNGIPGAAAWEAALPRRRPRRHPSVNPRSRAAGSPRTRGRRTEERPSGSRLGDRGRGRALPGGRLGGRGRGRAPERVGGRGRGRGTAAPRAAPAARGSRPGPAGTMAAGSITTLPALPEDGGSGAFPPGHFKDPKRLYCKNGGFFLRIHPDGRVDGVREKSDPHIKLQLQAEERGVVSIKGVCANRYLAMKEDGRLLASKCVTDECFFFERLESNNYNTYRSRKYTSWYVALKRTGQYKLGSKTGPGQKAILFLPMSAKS

[15] = JC-1 mitochondrial potential readout, lung cancer cells – cell-based, A549, JC-1 fluorescence, basal, 24 h, 100 nL, profiling panel (AID 1138); details: higher = more signal;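 further: A549 lung adenocarcinoma cells under basal conditions with no added stimulus; test concentration not given here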
Lefty1 = Lefty1 protein binding to printed compounds – biochemical, small-molecule microarray, 635/667 nm fluorescence, primary screen (AID 1139); details: fluorescence 635/667, higher = more signal
[16] = system: wheat germ agglutinin (Triticum aestivum), Alexa647-labelled; assay: Alexa647-WGA lectin binding to printed small molecules – biochemical, small-molecule microarray, 635/667 nm fluorescence, artefact control for SMM control-protein annotation, profiling panel (AID 1140); details: WGA-A647 binding, 635 nm fluorescence, higher = more signal;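 further: score merges 667 nm feature emission with signal to noise over triplicate slides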
[17] = molecular target: Luciferin 4-monooxygenase (Photinus pyralis) (UniProt P08659); assay: inhibition of purified Photinus pyralis luciferase – biochemical, luminescence, purified enzyme, 2006 set, primary screen (AID 1141); details: purified firefly luciferase, SteadyGlo luminescence, 30 min; higher = more signal, called active from +8 up or from −8 down;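 further: cell-free assay with purified firefly luciferase at 100 ng per well in PBS; test concentration not given here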
Luciferin 4-monooxygenase (Photinus pyralis), sequence (P08659 whole entry, looked up): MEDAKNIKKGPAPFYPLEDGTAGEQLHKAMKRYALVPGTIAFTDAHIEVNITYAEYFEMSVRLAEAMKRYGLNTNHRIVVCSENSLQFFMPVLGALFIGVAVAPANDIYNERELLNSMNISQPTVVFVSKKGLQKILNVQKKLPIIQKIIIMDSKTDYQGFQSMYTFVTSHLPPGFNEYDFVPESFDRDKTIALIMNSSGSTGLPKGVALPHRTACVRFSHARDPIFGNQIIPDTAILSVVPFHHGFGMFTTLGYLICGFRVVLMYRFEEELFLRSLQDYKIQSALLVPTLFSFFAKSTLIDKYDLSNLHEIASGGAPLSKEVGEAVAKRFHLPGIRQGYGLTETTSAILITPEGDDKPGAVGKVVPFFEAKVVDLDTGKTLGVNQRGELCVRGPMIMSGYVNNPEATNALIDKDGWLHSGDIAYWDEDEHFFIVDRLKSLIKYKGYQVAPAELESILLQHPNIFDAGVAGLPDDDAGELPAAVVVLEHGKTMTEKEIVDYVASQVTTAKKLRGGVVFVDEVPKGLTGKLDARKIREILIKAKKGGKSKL

| Compound | composite z-score (Albumin (Bos taurus)) | composite Z-score [1] | composite z-score [2] | composite z-score [3] | composite z-score [4] | composite z-score [5] | composite z-score [6] | composite z-score (Sam68 (KHDRBS1)) | composite z-score [7] | composite z-score [8] | composite z-score [9] | composite z-score [10] | composite z-score [11] | composite z-score [12] | composite z-score [13] | composite z-score [14] | z-score [15] | composite z-score (Lefty1) | composite z-score [16] | z-score [17] |
| --- | --- | --- | --- | --- | --- | --- | --- | --- | --- | --- | --- | --- | --- | --- | --- | --- | --- | --- | --- | --- |
| C=CC[C@@]1(C(=O)NCCN2CCOCC2)N=C(c2ccc(OCCCO)cc2)O[C@@H]1c1ccccc1N=[N+]=[N-] | 0.711 | 0.346 (inactive) | -0.396 | -0.109 | 0.716 | 1.62 | 0.232 | 0.176 | 0.703 | -0.572 | 0.373 | 0.126 | 0.503 | 0.161 | 1.36 | 0.399 | 0.404 | 0.113 | 1.18 | -5.94 (inactive) |
| O=C1C[C@@](C(=O)NCC(F)(F)F)(c2ccc([N+](=O)[O-])cc2)[C@@H](c2ccc(CO)cc2I)N1C1CCCCC1 | 0.365 | 0.004 (inactive) | 0.03 | -0.0394 | 0.437 | 2.22 | -0.0164 | 1.23 | 0.189 | 0.676 | 0.226 | 1.25 | 0.466 | 0.9 | 1.05 | 1.26 | 1.8 | 0.394 | 0.834 | 0.59 (inactive) |
| [N-]=[N+]=Nc1ccccc1[C@H]1OC(c2ccc(OCCCO)cc2)=N[C@@]1(CCS(=O)(=O)c1ccccc1)C(=O)NCC(O)CO (stereo not given in full) | 0.876 | -0.0683 (inactive) | 0.102 | -0.0984 | 0.718 | 3.02 | 0.261 | 1.33 | -0.907 | 0.833 | 1.52 | 0.94 | 0.605 | 1.07 | 1.27 | 0.057 | 0.233 | -0.0179 | 0.914 | -9.88 (active) |
| COCCCNC(=O)[C@@H]1c2ccccc2C(=O)N(Cc2ccccc2Cl)[C@H]1c1ccc(CO)cc1 | -0.432 | -0.129 (inactive) | -0.147 | 0.151 | 0.656 | 1.72 | -0.503 | 0.95 | 0.683 | 0.772 | 3.19 | 1.17 | 0.36 | 0.381 | 1.33 | 1.04 | 2.35 | 0.753 | -0.0431 | -1.27 (inactive) |
| O=C(c1ccccc1)N1Cc2ccccc2C[C@@]2(COC(c3ccc(OCCCO)cc3)=N2)C1=O | 0.833 | -0.305 (inactive) | -0.0647 | -0.0304 | 0.288 | 2.66 | 0.549 | 1.29 | 0.271 | 1.11 | 2.32 | 1.23 | 0.242 | 0.905 | 1.34 | 1.45 | 0.604 | 0.663 | 0.71 | -1.31 (inactive) |
| COC(=O)[C@@]1(Cc2ccccc2)[C@H]2c3cc(C(=O)N4CCCC4)n(Cc4ccc(S(C)(=O)=O)cc4)c3C[C@H]2CN1C(=O)c1ccccc1 | 1.12 | 0.971 (inactive) | 0.511 | -0.173 | 0.902 | 1.92 | 0.559 | 1.29 | -0.832 | 0.978 | 1.27 | 1.27 | 2.05 | 1 | 1.03 | -0.771 | 0.687 | -0.07 | 1.08 | 1.3 (inactive) |
| O=C1NC(=O)C2C1C=CC(C(O)c1cccs1)N2Nc1ccc(Cl)cc1Cl (stereo not given) | 0.165 | -0.196 (inactive) | 0.267 | 0.181 | 0.723 | 1.03 | 0.293 | -0.374 | -0.352 | -0.376 | 0.541 | -0.443 | -0.0686 | -0.868 | -0.222 | -0.534 | -0.384 | -0.245 | 0.22 | -1.64 (inactive) |
| CC1(C)C2C=C(C(O)C3C=CC4C(=O)NC(=O)C4N3Nc3ccc(Cl)cc3Cl)C[C@@H]1C2 (stereo not given in full) | 0.818 | 0.392 (inactive) | 0.323 | 0.155 | 0.423 | 1.24 | 0.906 | 0.337 | 0.061 | 0.899 | 1.26 | 0.87 | -0.167 | 0.606 | 1.02 | -0.169 | -1.44 | 0.317 | 0.698 | 0.155 (inactive) |
| C[N+](C)(C)CCCCNC(=O)[C@@H]1C[C@@H]2C(=O)N[C@@H](Cc3ccccc3)C(=O)N2[C@@H]1c1cccc(OCCO)c1 | -0.634 | 0.668 (inactive) | -0.217 | -0.199 | 0.66 | 0.959 | -0.15 | -0.174 | 1.04 | -0.504 | 3.38 | -0.636 | -0.449 | -1.23 | 1.32 | 1.55 | 1.21 | 0.245 | -1.02 | -1.75 (inactive) |
| CC(C)CNC(=O)[C@@]1(Cc2ccccc2I)c2ccccc2C(=O)N(C2CCCCC2)[C@H]1c1ccc(CO)cc1 | 0.82 | 2.21 (inactive) | -0.139 | -0.0432 | 0.619 | 2.1 | 2.06 | 0.342 | 0.133 | 0.565 | 1.57 | 1 | 0.321 | 0.348 | 0.0932 | 0.99 | 1.57 | -0.104 | 0.84 | 0.258 (inactive) |
| COc1ccc(CCNC(=O)[C@@H]2c3ccccc3C(=O)N(Cc3ccccc3Cl)[C@H]2c2ccc(CO)cc2)cc1 | 0.0645 | -0.145 (inactive) | -0.0647 | -0.0712 | 0.363 | 1.47 | 0.0463 | 0.579 | -0.014 | 0.207 | 0.218 | 1.14 | 0.224 | 0.435 | 0.495 | 0.187 | 2.4 | -0.0833 | 0.261 | -0.745 (inactive) |
